Growth data for seven compounds are collected here from PubChem BioAssay (NCI).

About 83,000 compounds went through this panel and 20% of them were active in at least one assay; those are over-represented in the sample as a whole.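 The test compound was applied at a single concentration to cells in 96-well plates for 48 hours, and percent growth was recorded.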 Unmarked numbers belong to inactive results. Activity calls are given as the source filed them. Rule for the calls: active = growth percent below 10; inactive = the rest.

Some test systems named below: HCT-15 colon; HT29 colon; SNB-19 CNS; U251 CNS; PC-3 prostate; SK-MEL-5 melanoma; UACC-62 melanoma; LOX IMVI melanoma; SK-MEL-28 melanoma; SK-MEL-2 melanoma; EKVX NSCLC; SN12C renal; UO-31 renal; TK-10 renal; ACHN renal; CAKI-1 renal; A498 renal; HL-60(TB) leukemia; CCRF-CEM leukemia; SNB-75 CNS.
Common to all, as to assay: NCI-60 one-dose screen, 48 h (100 = growth as untreated, 0 = no growth, -100 = all killed)
Common to all, as to conditions: 10 µM unless noted

As to `NC1CN2CCC1CC2` (stereo not given), the growth with HCT-15 colon was 99.3%; in the assay on HT29 colon it was 99.8%; in the assay with SNB-19 CNS, 101%; in the assay with U251 CNS it was 103%; in the assay on PC-3 prostate, 90.7%; with SK-MEL-5 melanoma, 110%. Also, the growth with UACC-62 melanoma is 90.4%; with LOX IMVI melanoma, 97.2%; with SK-MEL-28 melanoma it was 100%; with SK-MEL-2 melanoma, 100%; with EKVX NSCLC, 96.5%; in the assay with SN12C renal, 108%. Further, the growth was 80.3% in the assay with UO-31 renal; 98.2% in the assay on TK-10 renal; 93% with ACHN renal; 86.7% with CAKI-1 renal; 97.8% in the assay on A498 renal; 84.9% in the assay with HL-60(TB) leukemia. Besides, in the assay on CCRF-CEM leukemia, the growth was 93%.

Regarding `O=[N+]([O-])c1cc(Cl)c(Cl)c([N+](=O)[O-])c1Cl`, the growth is -18.5% (active) in the assay on HCT-15 colon; 29.9% in the assay with HT29 colon; 103% with SNB-19 CNS; 78.7% in the assay on U251 CNS; 66.8% in the assay on PC-3 prostate; 79.1% with SK-MEL-5 melanoma. The growth is 86% in the assay on UACC-62 melanoma; -26.2% (active) with LOX IMVI melanoma; 103% with SK-MEL-28 melanoma; 116% in the assay with SK-MEL-2 melanoma; 122% in the assay with EKVX NSCLC; 23.1% in the assay with SN12C renal. Further, the growth in the assay with UO-31 renal was 5.47% (active); in the assay on TK-10 renal, 80.7%; in the assay on ACHN renal, -30.1% (active); in the assay with CAKI-1 renal, -71.5% (active); with A498 renal, 108%; with HL-60(TB) leukemia, 22.2%. In the assay with CCRF-CEM leukemia, the growth was 15%.

For `CCCN1C(=O)NC(=O)C(CC)(N2C(=O)c3c(F)c(F)c(F)c(F)c3C2=O)C1=O` (stereo not given), the growth was -51.8% (active) in the assay on HCT-15 colon; -66.6% (active) with HT29 colon; -94.9% (active) with SNB-19 CNS; -48% (active) in the assay on U251 CNS; -59.2% (active) in the assay with PC-3 prostate; -91.7% (active) with SK-MEL-5 melanoma. Also, the growth is -68.6% (active) in the assay on UACC-62 melanoma; -55.9% (active) in the assay with LOX IMVI melanoma; -93.7% (active) with SK-MEL-28 melanoma; -65.2% (active) with SK-MEL-2 melanoma; -44.4% (active) with EKVX NSCLC; -72.7% (active) with SN12C renal. The growth with TK-10 renal is -76.4% (active); in the assay with ACHN renal, -79.4% (active); in the assay on CAKI-1 renal, -89.9% (active); in the assay on A498 renal, -85.3% (active); in the assay on HL-60(TB) leukemia, -80.1% (active); with CCRF-CEM leukemia, -56.7% (active).

Consider `CC(=O)c1cccc(S(=O)(=O)F)c1`, for which the growth is 96.3% with HCT-15 colon; 104% with HT29 colon; 117% in the assay with SNB-75 CNS; 100% in the assay with U251 CNS; 79% with PC-3 prostate; 110% with SK-MEL-5 melanoma. Also, the growth in the assay with UACC-62 melanoma is 103%; in the assay with LOX IMVI melanoma it was 90.1%; with SK-MEL-28 melanoma, 120%; in the assay with SK-MEL-2 melanoma, 91.9%; in the assay on EKVX NSCLC it was 98.8%; with SN12C renal, 104%. For the same compound, the growth in the assay with UO-31 renal is 83%; with TK-10 renal, 115%; in the assay with ACHN renal, 99%; in the assay on CAKI-1 renal, 95.9%; with HL-60(TB) leukemia, 103%; in the assay on CCRF-CEM leukemia, 97.9%.

Regarding `CN1CCC2(CC1)C(C#N)C(=O)NC(=O)C2C#N` (stereo not given), the growth in the assay on HCT-15 colon is 98.4%; in the assay with HT29 colon, 118%; with SNB-75 CNS, 76.4%; in the assay with PC-3 prostate, 101%; with SK-MEL-5 melanoma, 102%; in the assay on UACC-62 melanoma, 101%. Also, the growth in the assay with LOX IMVI melanoma was 100%; in the assay with SK-MEL-28 melanoma it was 95.1%; in the assay with SK-MEL-2 melanoma, 113%; with SN12C renal it was 105%; in the assay with UO-31 renal, 91.9%; in the assay on TK-10 renal, 125%. In addition, the growth is 110% with ACHN renal, 92% in the assay on CAKI-1 renal and 95.8% with A498 renal.

`CC(=O)Nc1nc2c(s1)C1=CC[C@H]3[C@@H]4CC[C@H](OC(C)=O)[C@@]4(C)CC[C@@H]3[C@@]1(C)CC2`: the growth in the assay on HCT-15 colon was 40.3%; in the assay with HT29 colon, 26.6%; in the assay with SNB-75 CNS it was 0.377% (active); with U251 CNS it was 43.9%; in the assay on PC-3 prostate, 59.2%; with SK-MEL-5 melanoma, 36.9%. The growth is 49.5% in the assay on UACC-62 melanoma; 63.5% in the assay on LOX IMVI melanoma; 54.7% with SK-MEL-28 melanoma; 50.3% with SK-MEL-2 melanoma; 82.9% with EKVX NSCLC; 69.7% in the assay on SN12C renal. Also, the growth in the assay on UO-31 renal was 72.7%; in the assay with TK-10 renal it was 96.2%; in the assay with ACHN renal, 67.7%; in the assay on CAKI-1 renal, 24.4%; in the assay with HL-60(TB) leukemia, 43.4%; with CCRF-CEM leukemia, 57.7%.

Regarding `CC1=C([Te]c2ccccc2)C(=O)c2ccccc2C1=O`, the growth in the assay on HCT-15 colon is -43.6% (active); in the assay on HT29 colon, -22.7% (active); in the assay with SNB-19 CNS, 2.43% (active); in the assay with U251 CNS, -30.1% (active); in the assay on PC-3 prostate, -30.8% (active); in the assay with SK-MEL-5 melanoma, -95% (active). For the same compound, the growth with UACC-62 melanoma was -24.9% (active); in the assay with LOX IMVI melanoma it was -41.7% (active); with SK-MEL-28 melanoma, -64.4% (active); in the assay with SK-MEL-2 melanoma it was 9.62% (active); in the assay with EKVX NSCLC, -38.6% (active); with SN12C renal, 5.18% (active). The growth in the assay with UO-31 renal was -33.4% (active); with TK-10 renal, -33% (active); with ACHN renal it was -86.6% (active); in the assay on CAKI-1 renal it was -46.5% (active); in the assay on A498 renal, -66% (active); in the assay on CCRF-CEM leukemia, -44.9% (active).
